Measurements published in PubChem BioAssay (Tox21).
Records with an inconclusive call do not appear. Entries that show only a call come without a potency. Unmarked numbers belong to inactive results. The source made the active and inactive calls. Calls follow the shape of the dose curve; as a rule, active = well fitted activation curve with a large enough effect in the repeat runs; inconclusive = weak or mixed curves; inactive = flat fitted curve, though single readings scatter.

assay: A CellTox Green Cytotoxicity Assay to monitor cytotoxicity in HEK293 cells - 24 hour (AID 1224875); conditions: CellTox Green fluorescence; series mostly up to 76.8 µM; also: nearly all actives have a fitted effect of over 45% in size
Source text: National Center for Advancing Translational Sciences [NCATS]
NIH Chemical Genomics Center [NCGC]
U.S. Environmental Protection Agency [EPA]
National Institutes of Environmental Health Sciences [NIEHS]
National Toxicology Program [NTP]
Cell-based models are critical for drug discovery. Determining the natural cytotoxic effects resulting from test compounds is an essential research activity. A CellTox Green Cytotoxicity Assay to monitor cytotoxicity in real time of continues cell culture during 40 hours of the compound treatment was used to screen Tox21 10K library compounds in Hek293 cells. CellTox Green Cytotoxicity Assay is a nonlytic, homogeneous, biofluorescent method to measure cytotoxicity in cell culture after experimental manipulation. The assay system uses a proprietary asymmetric cyanine dye that is excluded from viable cells but preferentially stains the dead cell's DNA. […] Viable cells produce no appreciable increases in fluorescence. Therefore, the fluorescence signal produced by the binding interaction with dead cell DNA is proportional to cytotoxicity.
The mixture of Hek293 cell suspension and reagents were dispensed at 600cells/6 ul/well in 1536-well tissue culture treated black solid bottom plates using a Multidrop dispenser. After the assay plates were incubated at a 37 C/5% CO2 incubator for 5 hours, 23 nL of compounds dissolved in DMSO, positive and negative controls was transferred to the assay plate by a pintool work station. The plates were incubated at 37 C for 40 hours. The fluorescence intensity were measured at 0h, 8h, 16h, 24h, 32h and 40h time points using ViewLux plate reader during compound treatment.

Row | SMILES | Potency | activity change
1 | COc1cc(C(=O)N2CCCCCCC2)cc(OC)c1OC | inactive | 
2 | COc1ccc2c(c1)c(CC(=O)OCC(=O)O)c(C)n2C(=O)c1ccc(Cl)cc1 | inactive | 
3 | CC(C(=O)O)c1ccc(CC2CCCC2=O)cc1 (stereo not given) | inactive | 
4 | CCN1CCC[C@H]1CNC(=O)c1cc(S(N)(=O)=O)ccc1OC | inactive | 
5 | Nc1ccccc1S(=O)(=O)O | inactive | 
6 | CC(=O)CC(C)(C)C1CCCCC1 | inactive | 
7 | O=S(O)CO | inactive | 
8 | Nc1c[n+](N2CCOCC2)no1 | inactive | 
9 | Cc1cnc(NS(=O)(=O)c2ccc(N)cc2)nc1 | inactive | 
10 | CN(C(=O)c1c(O)c2ccccc2n(C)c1=O)c1ccccc1 | inactive | 
11 | O=C(O)CCCc1ccccc1 | inactive | 
12 | COC(=O)c1ccc(C)cc1C1=NC(C)(C(C)C)C(=O)N1 (stereo not given) | inactive | 
13 | NS(=O)(=O)c1cc(C(=O)NN2C[C@H]3[C@H]4CCC(C4)[C@H]3C2)ccc1Cl | inactive | 
14 | O=c1cc(CO)occ1O | inactive | 
15 | COc1nc(N)nc2c1ncn2[C@@H]1O[C@H](CO)[C@@H](O)[C@@H]1O | inactive | 
16 | CCOC(=O)[C@H](CCc1ccccc1)N[C@@H](C)C(=O)N1[C@H](C(=O)O)C[C@@H]2CCC[C@@H]21 | inactive | 
17 | Brc1c(NC2=NCCN2)ccc2nccnc12 | inactive | 
18 | OC[C@]1(O)OC[C@@H](O)[C@H](O)[C@@H]1O | inactive | 
19 | CCn1nc(C(=O)O)c(=O)c2cc3c(cc21)OCO3 | inactive | 
20 | O=[N+]([O-])c1ccc(F)cc1F | inactive | 

Row | SMILES | Potency | activity change
21 | CCc1ccc(O)c(OC)c1 | inactive | 
22 | CCOC(=O)CCC(C)=O | inactive | 
23 | N[C@H](C(=O)O)c1ccc(O)cc1 |  | 0.19% [at 15.8 µM, stronger effect = higher value]
24 | N[C@@H](C(=O)N[C@@H]1C(=O)N2C(C(=O)O)=C(Cl)CS[C@H]12)c1ccccc1 |  | 0.0795% [at 6.97 µM, stronger effect = higher value]
25 | CC(C)c1cc2c(cc1S(=O)(=O)O)[C@@]1(C)CCC[C@@](C)(C(=O)O)[C@@H]1CC2 | inactive | 
26 | CCCCCSCCCCC | inactive | 
27 | NC(CSCC(=O)O)C(=O)O (stereo not given) | inactive | 
28 | CCCCCOC(=O)CCCCC | inactive | 
29 | O=C[C@H](O)[C@@H](O)[C@H](O)[C@H](O)CO | inactive | 
30 | Cc1cc(O)cc2c1O[C@](C)(CCC[C@H](C)CCC[C@H](C)CCCC(C)C)CC2 | inactive | 
31 | CN1N=C(C(N)=O)CCC1=O | inactive | 
32 | CCC(C)S (stereo not given) |  | 2.02% [at 2.72 µM, stronger effect = higher value]
33 | CC(=O)OCC(CCn1cnc2cnc(N)nc21)COC(C)=O | inactive | 
34 | COc1c(N2C[C@@H]3CCCN[C@@H]3C2)c(F)cc2c(=O)c(C(=O)O)cn(C3CC3)c12 | inactive | 
35 | O=C1CCCN1C1CCCCC1 | inactive | 
36 | NCCCNCCSP(=O)(O)O |  | -8.68% [at 6.97 µM, stronger effect = higher value]
37 | NS(=O)(=O)c1cc2c(cc1Cl)NC(C1CC3C=CC1C3)NS2(=O)=O (stereo not given) | inactive | 
38 | COC(=O)c1cc(C(=O)OC)cc(S(=O)(=O)O)c1 | inactive | 
39 | CN1C(=O)N(C)C(O)C1O (stereo not given) | inactive | 
40 | CC(C)(c1ccc(O)cc1)c1ccc(O)cc1 | inactive | 
